SMN2 splice up: increases expression of the SMN2 splice variant; actives 2.8% (n = 210,000); HEK293 SMN2-luciferase splicing reporter, luminescence, 30-36 h; AID 1458; Potency, µM (doses to about 46.1 µM), inactives show at the highest dose activity change, positive = activation, usual class: activators; also: % of control where 0% means no effect; nearly all actives have a fitted effect of over 55% in size
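HEK293 cells carry an SMN2 minigene-luciferase reporter in which exon 7 inclusion puts luciferase in frame. Cells were seeded at 2000 cells/well, attached for 10-12 hours, then exposed to compounds for 30-36 hours at 37C before ONE-Glo luminescence.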
NPC1 promoter act: NPC1 promoter activation; Huh7 NPC1 promoter luciferase reporter, 24 h; Potency, µM (highest dose often 9.22 µM), inactives show top-dose activation, usual class: activators; actives 2.4% (n = 320,000); also: % of control where 0% means no effect; nearly all actives have a fitted effect of over 60% in size
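Stable NPC1-promoter luciferase Huh7 line; cpd (DMSO) 24 h, 37 °C, 5% CO2; Amplite luciferase reagent 10 min RT; luminescence readout. qHTS format.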
ELG1 genotox: genotoxicity induction in ELG1-luciferase HEK293T cells; HEK293T ELG1-luciferase reporter, luminescence, 16 h; Potency, µM (top dose mostly 46 µM), for inactives: top-dose activity change, positive = activation, usual class: activators; actives 1.3% (n = 330,000); also: % of control where 0% means no effect; nearly all actives have a fitted effect of over 60% in size
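Genotoxic stress is detected as increased luminescence from luciferase-tagged ELG1 in HEK293T cells, measured with ONE-Glo after a 16 hr treatment at 37 °C.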
Rab9 promoter act: Rab9 promoter activation. Potency, µM (titrated, usually from 9.22 µM), for inactives: top-dose activation, negative = inhibition, most hits filed as activators. actives 2.8% (n = 320,000). Huh7 Rab9 promoter-luciferase reporter, luminescence, 24 h. AID 485297; also: % of control where 0% means no effect; nearly all actives have a fitted effect of over 60% in size
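Promoter activation is measured as luciferase luminescence in Huh7 cells stably transfected with a Rab9 promoter–luciferase construct, following 24 h compound exposure at 37 °C and 10 min reagent incubation at ambient temperature.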
KinaseGlo FLuc: Kinase-Glo luciferase inhibition (counter-screen) | Kinase-Glo luciferase, ATP luminescence, 8 min | Potency, µM (doses to about 38.3 µM), for inactives: at the highest dose activity change, negative = inhibition, actives largely listed as inhibitors | actives 0.28% (n = 200,000) | AID 1379; also: % is scaled to controls: 0 for no effect and ±100 for the full control effect; nearly all actives have a fitted effect of over 60% in size
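Light output from Kinase-Glo luciferase with luciferin and 10 uM ATP in 50 mM imidazole pH 7.2, KCl, MgCl2, Tween 20, BSA; compound pin-delivered, 8-min ambient incubation, then luminescence read.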
FLuc modulator: firefly luciferase modulation, counter-screen for miR-21 project; AID 588342; actives 6.9% (n = 360,000); Potency, µM (highest dose often 57.5 µM), without a hit: at the top dose activity change, negative = inhibition, usual class: inhibitors; P08659; purified FLuc, Km substrates, luminescence inhibition;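 also: plate controls were vehicle for no effect and reference inhibitor for full effect; nearly all actives have a fitted effect of over 55% in size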
Target sequence (P08659 whole entry, looked up): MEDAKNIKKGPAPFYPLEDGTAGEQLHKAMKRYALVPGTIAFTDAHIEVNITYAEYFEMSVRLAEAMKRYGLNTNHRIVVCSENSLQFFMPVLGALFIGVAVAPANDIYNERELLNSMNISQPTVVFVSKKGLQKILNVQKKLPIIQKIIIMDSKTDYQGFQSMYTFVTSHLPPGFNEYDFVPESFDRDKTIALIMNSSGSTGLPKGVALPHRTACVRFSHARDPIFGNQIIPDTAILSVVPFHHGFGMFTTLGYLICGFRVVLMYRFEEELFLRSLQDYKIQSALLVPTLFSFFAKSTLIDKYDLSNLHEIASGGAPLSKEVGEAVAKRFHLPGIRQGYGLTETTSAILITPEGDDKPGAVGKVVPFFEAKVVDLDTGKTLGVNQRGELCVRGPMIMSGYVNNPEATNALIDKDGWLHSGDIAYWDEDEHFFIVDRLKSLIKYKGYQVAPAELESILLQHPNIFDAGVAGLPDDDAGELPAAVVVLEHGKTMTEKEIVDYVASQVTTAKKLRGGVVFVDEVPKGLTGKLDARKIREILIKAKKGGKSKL
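Biochemical qHTS of compounds, final roughly 60 µM downward over six points, against 10 nM purified firefly luciferase using Km concentrations of substrates (10 uM D-luciferin, 10 uM ATP) in Tris acetate pH 7.5 buffer; luminescence output.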
* = called active by the depositor; ? = inconclusive; nt = no result shown; [ ] = another dose, or the depositor's remark. The list is not random: actives were taken first. Their share in the collection is about 7.4%. Calls follow the shape of the dose curve; as a rule, active = well fitted curve in the direction sought with a large enough effect; inconclusive = small, poorly fitted or top-dose-only effect, or another doubt; inactive = no such curve, though single readings can be large; an effect the other way counts as inactive or inconclusive. Potency is read from the fitted curve at half-maximal effect.

SMILES	SMN2 splice up	NPC1 promoter act	ELG1 genotox	Rab9 promoter act	KinaseGlo FLuc	FLuc modulator
C(=C\c1nnc2c3ccccc3ncn12)/c1ccccc1	14.1µM*	4.47µM*	?	3.16µM*	-4.2%	1.69µM*
Cc1ccc(N/C=C(/C#N)c2ccsc2)cc1	?	nt	nt	nt	9.3%	16.9µM*
COc1ccccc1N1CCN(C(=O)c2cc3c(s2)-c2ccccc2OC3)CC1	-5.0%	-0.2%	-0.7%	-1.7%	nt	3.3%
O=C(Cc1ccc(F)cc1)Nc1nccs1	nt	-0.7%	-10.6%	4.4%	nt	-1.3%
COCCn1c(C)cc(C(=O)COC(=O)c2ccc(S(=O)(=O)N(C)C)cc2)c1C	nt	nt	3.7%	nt	nt	nt
Cc1ccccc1OCC(=O)N/N=C/c1cn(C)c2ccccc12	nt	-1.5%	-2.2%	12.7%	nt	15.1µM*
CC1(OC(=O)c2ccc(Cl)nc2)C(=O)C=c2cc(-c3ccsc3)ncc2=C1OC(=O)C1CCCC1 (stereo not given)	-0.8%[9.22 µM]	nt	nt	nt	-4.9%[7.66 µM]	nt
Nc1nn(-c2ccccc2)nc1C(=O)OCc1ccccc1F	15.5%	0.6%	5.9%	15.2%	-0.6%	16.9µM*
c1ccc(-c2cn(CC3CCCCC3)nn2)cc1	nt	3.55µM*	?	2.24µM*	nt	15.1µM*
Cc1[nH]c(-c2ccc3c(c2)OCO3)nc1C(=O)O	12.4%	0.0%	-9.9%	-3.0%	11.2µM*	?
COc1ccc(NC(=O)CN(C)C(=O)c2cn(-c3ccccc3)nc2-c2ccc(F)cc2)cc1	nt	-1.1%	-3.6%	1.4%	nt	21.3µM*
COC(=O)c1ccc2nc(NC(=O)C(C)(C)C)sc2c1	-91.0%	?	?	0.282µM*	-2.1%	0.426µM*
Cc1csc(N2CCCC2=O)n1	8.0%	-3.0%	0.9%	12.8%	-1.9%	0.5%
CN(C)/C=C/C(=O)c1cnc(-c2ccccc2Cl)s1	12.6µM*	2µM*	?	1.26µM*	-1.0%	9.53µM*
Cn1c(=O)n(C)c2cc(NS(=O)(=O)c3ccc(C(C)(C)C)cc3)c(NCc3ccccc3)cc21	5.62µM*	nt	nt	nt	nt	?
COc1ccccc1NC(=O)C1=C(C)Nc2nc3ccccc3n2C1c1ccccc1Cl (stereo not given)	5.0%	nt	nt	nt	nt	-1.3%
CCOC(=O)C1CCN(C(=O)C2COc3ccccc3C2)CC1 (stereo not given)	nt	nt	nt	nt	nt	-4.1%
COc1ccc(C(=O)CCC(=O)NC2=NCCS2)cc1	nt	4.8%	7.9%	2.3%	nt	-6.5%
CCCn1c2ccccc2c2nc3ccccc3nc21	1.1%	-2.2%	-6.3%	1.8%	2.4%	1.5%[2.3 µM]
Cc1oc(-c2ccccc2Cl)nc1CS(=O)(=O)CC(=O)NCc1ccc(F)cc1	-14.3%	nt	nt	nt	nt	-11.8%
CSCCC(=O)N1CCCC(CNC(=O)c2ccc(-c3ccccc3)cc2)C1 (stereo not given)	-14.1%	-1.9%	-2.2%	0.2%	-4.9%	12µM*
CCCNC(=O)C1=CC(c2ccc3c(c2)OCO3)=NS(=O)(=O)N1C	nt	nt	nt	nt	nt	-18.0%
Cc1ccc(CNC(=O)CN(C)S(=O)(=O)c2ccc3c(c2)c(=O)n(C)c(=O)n3C)cc1	5.0%	nt	nt	nt	nt	-4.9%
Cc1[nH]c2ccccc2c1/C=N/Nc1nc(Nc2ccccc2)nc(N2CCOCC2)n1	-8.0%	13.2%	-10.2%	0.2%	-1.7%	4.78µM*
CC(C)(C)c1ccc(C(=O)Nc2ccc(Oc3cccnc3)nc2)cc1	nt	-26.5%	-10.2%	-40.0%	nt	8.49µM*
Cc1ccc(C(=O)Nc2cccc(C(=O)N3CCOCC3)c2)cc1Cl	nt	26.9%	?	?	nt	9.53µM*
COc1ccc2c(c1)CC(C(=O)NCCc1ccc(S(N)(=O)=O)cc1)CO2 (stereo not given)	nt	nt	nt	nt	nt	5.0%
COc1ccc(N/N=C(/N=Nc2nc(C)cc(=O)[nH]2)c2ccccc2)cc1	-61.7%	?	2.59µM*	-8.5%	8.91µM*	4.26µM*
